In ChEMBL document CHEMBL4296182, “CO-ADD screening of NIH NCI Diversity Set V” one finds Inhibition data, which are given here for 18 molecules.

The test system of one assay is Staphylococcus aureus. Briefly: Antibacterial activity against Staphylococcus aureus MRSA ATCC 43300 (CO-ADD:GP_020); MIC in CAMBH media using NBS plates, by Resazurin F(560/590). The class given is functional. To be noted: Concentration 20 uM, ASSAY_TEST Inhibition of Bacterial Growth, detection method Resazurin, Fluorescence (ex560/em590), MEDIA CAMHB, plate type 384well, CORNING #3640, time 18 hr. For orientation: Alamar Blue is a resazurin reagent that responds to reducing activity.

The test system of another assay is Acinetobacter baumannii. Kind of assay: Antibacterial activity against Acinetobacter baumannii ATCC 19606 (CO-ADD:GN_034); MIC in CAMBH media using NBS plates, by Resazurin F(560/590). Type of assay: functional. The settings on record: Concentration 20 uM, ASSAY_TEST Inhibition of Bacterial Growth, detection method Resazurin, Fluorescence (ex560/em590), MEDIA CAMHB, plate type 384well, CORNING #3640, time 18 hr.

A further assay has as its system Escherichia coli. Briefly: Antibacterial activity against Escherichia coli ATCC 25922 (CO-ADD:GN_001); MIC in CAMBH media using NBS plates, by Resazurin F(560/590). The class given is functional. To be noted: Concentration 20 uM, ASSAY_TEST Inhibition of Bacterial Growth, detection method Resazurin, Fluorescence (ex560/em590), MEDIA CAMHB, plate type 384well, CORNING #3640, time 18 hr.

Another assay deals with Klebsiella pneumoniae. To be noted: Concentration 20 uM; ASSAY_TEST Inhibition of Bacterial Growth; detection method Absorption (OD600); MEDIA CAMHB; plate type 384well; NBS; CORNING #3640; time 18 hr.
Another assay has as its system Candida albicans. To be noted: 20 µM.
The subject of a further assay is Cryptococcus neoformans. To be noted: Concentration 20 uM; ASSAY_TEST Inhibition of Fungal Growth; detection method Resazurin; Absorption (OD600-OD570); plate type 384well; NBS; CORNING #3640.

For part of these data: Results with a measured potency or affinity are listed apart.

A word on the Inhibition: it is the drop in the measured response relative to a control, in per cent. In the case of `CC1(C)CC2(C)OC2C2(C1)N=N/C(=N/c1ccccc1)O2` (stereo not drawn), the Inhibition in the assay with Staphylococcus aureus was 27.69%; with Acinetobacter baumannii, -0.3%; in the assay with Escherichia coli, 4.99%; in the assay on Klebsiella pneumoniae, 7.34%; in the assay with Candida albicans, -0.47%; in the assay with Cryptococcus neoformans it was -10.74%.

For `C(=C\c1ccc(/C=C/c2ccccc2)nn1)/c1ccccc1`, the Inhibition in the assay on Staphylococcus aureus was 12.1%; in the assay on Acinetobacter baumannii, 11.6%; in the assay with Escherichia coli, 2.44%; in the assay on Klebsiella pneumoniae, 18.32%; with Candida albicans, 0.82%; in the assay on Cryptococcus neoformans, -5.49%.

Turning to `NCc1c(O)ccc2ccccc12`, the Inhibition is 7.19% with Staphylococcus aureus; -7.97% in the assay on Acinetobacter baumannii; -11.88% in the assay with Escherichia coli; 11.42% with Klebsiella pneumoniae; 3.27% with Candida albicans; 15.16% in the assay on Cryptococcus neoformans.

Consider `Oc1nc(S)ncc1Oc1ccc(Cl)cc1Cl`, for which the Inhibition in the assay on Staphylococcus aureus was 8.02%; with Acinetobacter baumannii, 11.12%; in the assay with Escherichia coli, 2.19%; in the assay with Klebsiella pneumoniae, 10.84%; in the assay on Candida albicans, 6.27%; with Cryptococcus neoformans, -6.95%.

For `Sc1cnnc2ccccc12`, the Inhibition is -0.57% in the assay on Staphylococcus aureus; -12.95% with Acinetobacter baumannii; -15.13% in the assay on Escherichia coli; 9.37% in the assay on Klebsiella pneumoniae; 6.56% in the assay with Candida albicans; 22.39% with Cryptococcus neoformans.

On to `O=[N+]([O-])c1ccccc1CSc1nc(O)c2nc[nH]c2n1`, for which the Inhibition in the assay on Staphylococcus aureus is 26.98%; in the assay on Acinetobacter baumannii, 9.09%; in the assay with Escherichia coli it was 5.06%; with Klebsiella pneumoniae, 15.06%; with Candida albicans it was 1%; with Cryptococcus neoformans, -13.62%.

As to `COc1cc(NC(C)=O)c2ncccc2c1Br`, the Inhibition is 8.44% in the assay with Staphylococcus aureus; -11.34% with Acinetobacter baumannii; 10.55% in the assay on Escherichia coli; 15.6% in the assay with Klebsiella pneumoniae; 6.33% with Candida albicans; -16.73% in the assay with Cryptococcus neoformans.

Turning to `Nc1[nH]nc2nc(-c3ccccc3)nc(O)c12`, the Inhibition in the assay with Staphylococcus aureus is -2.47%; in the assay with Acinetobacter baumannii, -10.04%; with Escherichia coli it was 2.06%; with Klebsiella pneumoniae, 6.75%; in the assay with Candida albicans it was -0.22%; in the assay with Cryptococcus neoformans it was -3.34%.

Consider `N=C1OC(c2ccccc2)C(O)=C1O` (stereo not drawn), for which the Inhibition was 0.33% in the assay on Staphylococcus aureus; -10.5% in the assay with Acinetobacter baumannii; 6.34% in the assay on Escherichia coli; 8.48% in the assay with Klebsiella pneumoniae; 7.04% in the assay on Candida albicans; -2.61% with Cryptococcus neoformans.

As to `Cc1ccc(/N=N\c2c(O)ccc3[nH]nnc23)cc1`, the Inhibition in the assay on Staphylococcus aureus was -9.42%; in the assay on Acinetobacter baumannii it was -9.08%; with Escherichia coli, 4.02%; in the assay on Klebsiella pneumoniae it was 11.98%; in the assay with Candida albicans, 13.2%; in the assay with Cryptococcus neoformans, -12.82%.

In the case of `COc1cc([N+](=O)[O-])ccc1NC(=O)Oc1ccc(NC(C)=O)cc1`, the Inhibition was 1.87% in the assay with Staphylococcus aureus; 5.68% in the assay with Acinetobacter baumannii; 0.56% in the assay with Escherichia coli; 4.62% in the assay with Klebsiella pneumoniae; 0.51% in the assay on Candida albicans; -16.29% in the assay on Cryptococcus neoformans.

For the molecule `O=[N+]([O-])c1cc(-c2cccnc2)[nH]n1`, the Inhibition was -4.13% with Staphylococcus aureus; -4.27% in the assay on Acinetobacter baumannii; 2.34% with Escherichia coli; 30.86% in the assay with Klebsiella pneumoniae; 1.12% in the assay with Candida albicans; -1.42% in the assay on Cryptococcus neoformans.

Consider `Cc1nnc(Cc2ccccc2)c2[nH]nc(C)c12`, for which the Inhibition in the assay on Staphylococcus aureus is 16.17%; in the assay with Acinetobacter baumannii, 11.32%; in the assay with Escherichia coli it was 1.75%; in the assay with Klebsiella pneumoniae, 14.15%; in the assay with Candida albicans, 5.79%; with Cryptococcus neoformans it was -4.44%.

Take `Nc1nc(SCc2ccccc2)sc1C(=O)N1CCCCC1`: the Inhibition in the assay on Staphylococcus aureus is 18.6%; with Acinetobacter baumannii, 4.73%; in the assay on Escherichia coli it was 3.88%; in the assay on Klebsiella pneumoniae, 21.18%; in the assay on Candida albicans, 8.19%; with Cryptococcus neoformans, -7.01%.

In the case of `Oc1ccc2ccc3[nH]cnc3c2c1`, the Inhibition is 14.46% with Staphylococcus aureus; -12.2% in the assay with Acinetobacter baumannii; 3.66% in the assay with Escherichia coli; 6.42% in the assay with Klebsiella pneumoniae; -0.74% in the assay on Candida albicans; -8.68% with Cryptococcus neoformans.

With `c1ccc(-c2cc3ccccc3[nH]2)cc1` [2-PHENYL-1H-INDOLE], the Inhibition with Staphylococcus aureus was 0.91%; in the assay on Acinetobacter baumannii, -19.68%; in the assay on Escherichia coli it was 16.97%; in the assay on Klebsiella pneumoniae, 15.65%; in the assay with Candida albicans, 3.85%; in the assay on Cryptococcus neoformans it was -3.77%.

As to `CC(O)c1nc2c(c(=O)n(C)c(=O)n2C)n1C` (stereo not drawn), the Inhibition was -5.57% with Staphylococcus aureus; -6.98% with Acinetobacter baumannii; 6.75% with Escherichia coli; 7.56% in the assay with Klebsiella pneumoniae; -1.01% in the assay with Candida albicans; -6.24% in the assay on Cryptococcus neoformans.

As for `COc1ccccc1N1C(=O)CC(Sc2ccccc2N)C1=O` (stereo not drawn), the Inhibition is 13.62% with Staphylococcus aureus; 1.84% in the assay with Acinetobacter baumannii; 10.06% with Escherichia coli; 1.73% in the assay with Klebsiella pneumoniae; 0.29% with Candida albicans; -6.31% in the assay on Cryptococcus neoformans.
